The source made the active and inactive calls. The calls were made as follows: active = hit-call score of the fitted dose curve at least 0.9, where 1 is the maximum; inactive = score below 0.9.
Experiment: CEETOX_H295R_OHPROG: CeeTox H295R High-throughput Steroidogenesis Assay for OH-Progesterone (OHPROG) (AID 2283435)
Settings: actives raise or lower the signal
Procedure: CEETOX_H295R is a cell-based, multiplexed-readout assay that uses H295R, a human adrenal gland cell line, with measurements taken at 48 hours after chemical dosing in a 96-well plate.CEETOX_H295R_OHPROG is one of 23 assay component(s) measured or calculated from the CEETOX_H295R assay. It is designed to make measurements of hormone induction, a form of inducible reporter, as detected with absorbance signals by HPLC-MS-MS technology.Data from the assay component CEETOX_H295R_OHPROG was analyzed into 1 assay endpoint. This assay endpoint, CEETOX_H295R_OHPROG, was analyzed with bidirectional fitting relative to DMSO as the negative control and baseline of activity. Using a type of inducible reporter, gain or loss-of-signal activity using HPLC-MS-MS was used to understand synthesis of 17alpha-hydroxyprogesterone in H295R cell line at 48hr of chemical exposure. To generalize the intended target to other relatable targets, this assay endpoint is annotated to the steroid hormone intended target family, where the subfamily is progestagens.
Cell culture and media preparation procedures were conducted in accordance with OECD Test No. 456 guidelines, with minor modifications. H295R cells (ATCC CRL-2128) were expanded for 5 passages and frozen in batches in liquid nitrogen. Prior to the steroidogenesis assay, H295R cells were thawed and passed at least 4 times. The maximum passage was 10. Cells were maintained in a 1:1 mixture of DMEM/F12 supplemented with 5ml/L ITS+ Premix (BD Bioscience) and 12.5 ml/L Nu-Serum (BD Bioscience). After seeding cells into 96-well plates at 50-60% confluency, cells were allowed to adhere overnight. Prior to chemical testing, culture medium was replaced with 175 uL medium containing 10 uM forskolin to stimulate steroidogenesis for 48 hours. Following prestimulation, forskolin medium was replaced with medium containing test chemical solubilized in DMSO (ensuring a final concentration of 0.1% DMSO). Test chemicals were incubated for 48 hours, then the medium was removed and split into 2 vials containing approximately 75uL each, and stored at -80 C prior to hormone analysis. For steroid quantification, media samples were shipped to OpAns, LLC (Durham, NC) on dry ice, and samples were thawed to room temperature prior to liquid-liquid extraction. Steroid hormones were extracted from media samples using methyl tertbutyl ether (MTBE). An extra derivatization with dansyl chloride was included for estrogen (estrone and estradiol) detection only. Steroid hormones were separated by HPLC, eluted using a reverse phase C18 gradient with electrospray positive ionization, followed by quantification by tandem mass spectrometry (MS/MS). Data were acquired on a MassHunter Workstation Acquisition version B03.01 (Agilent Technologies, Inc.) and processed using MassHunter Quantitative Analysis for QQQ. Accuracy was determined for each hormone analyte from 3 standards to determine upper and lower limits of quantification (ULOQ and LLOQ, respectively) using a 7-point standard curve. Precision and accuracy of the extraction and quantification methods were calculated as the percent relative standard deviation (%RSD) of the spiked standards and percent spiked standard recovered, respectively. […] Test medium was removed following chemical exposure, and cell viability was evaluated in the same wells by MTT. MTT procedures were as follows: after removal of test medium, 500 uL of 0.5 mg/ml of 3-[4,5-dimethylthiazol-2-y]2,5-diphenyltetrazoliumbromide solution was added to the cells. Following a 4-hour incubation at 37 C and 5% CO2 to allow formazan-crystal formation, the MTT solution was removed and blue formazan salt crystals were solubilized using 500uL anhydrous isopropanol with shaking for 20 minutes. Absorbance was read at 570 and 650nm using a Packard Fusion microplate reader. Background correction of absorbance units was used to determine percent change relative to controls. […]

Which outcome does the source give for `CC(C)=CCCC(C)=CC=O` here?
Its outcome is “inactive”.

Which outcome does the source give for `C=CCCCCCCCCC(=O)O` here?
Its outcome is “inactive”.

With `O=C(O)c1cccc(N(Cc2cccnc2)c2ccc(OC(F)F)c(OC(F)F)c2)c1` as the molecule, how does the AC50 read?
The AC50 was 7.82 µM (active).

For `CC[C@H]1CC[C@H](NCc2cc3c(cc2OC)[C@H]2C[C@H]2C(=O)N3C)[C@H](c2ccccc2)N1`, which outcome is on record?
Its outcome is “inactive”.

For `CCCCCCCCO`, which outcome is on record?
Its outcome is “inactive”.

For `COc1ccc(-n2nc(C(F)F)cc2-c2ccc(S(C)=O)cc2)cc1` (stereo not drawn), which outcome is on record?
The outcome was “inactive”.

For `CC(C)(O)c1coc(S(=O)(=O)NC(=O)Nc2c3c(cc4c2CCC4)CCC3)c1`, which AC50 is on record?
Its AC50 is 10.4 µM (active).

Which AC50 does the source give for `CCC(C)(C)C(=O)O[C@H]1C[C@@H](C)C=C2C=C[C@H](C)[C@H](CC[C@@H]3C[C@@H](O)CC(=O)O3)[C@H]21` here?
Its AC50 is 0.809 µM (active).

With `COc1ccc(/C=C/S(=O)(=O)NC(=O)c2ccc(C)cc2Cl)cc1` as the molecule, how does the AC50 read?
Its AC50 is 17.7 µM (active).

With `Fc1ccccc1[C@@H](F)COC1CCC(Nc2ncnc3[nH]ncc23)CC1` (stereo partly drawn) as the molecule, how does the AC50 read?
The AC50 was 3.91 µM (active).

Which outcome does the source give for `COc1cccc(-c2ccc(/C=C\CN3CCCCCC3)cc2Cl)c1` here?
Its outcome is “inactive”.

Which AC50 does the source give for `Oc1ccc2c(c1)-c1ccccc1C2` here?
Its AC50 is 13.5 µM (active).

With `CC(C)c1cccc(C(C)C)c1N1C(=O)c2ccc(O)cc2C1=O` as the molecule, how does the AC50 read?
The AC50 was 31.7 µM (active).

For `CN(C)c1ccc(Cc2ccc(N(C)C)cc2)cc1`, which outcome is on record?
Its outcome is “inactive”.

With `CC1=CC(=O)CC(C)(C)C1` as the molecule, how does the outcome read?
Its outcome is “inactive”.

Which outcome does the source give for `COC(=O)c1c(Cl)c(Cl)c(C(=O)OC)c(Cl)c1Cl` here?
Its outcome is “inactive”.

Which outcome does the source give for `CCOc1cccc(-n2cc(C(=O)N3CCN(c4cc(C(=O)O)c5ccccc5c4)CC3)nc2-c2ccc(C)cc2)c1` here?
Its outcome is “inactive”.

Which outcome does the source give for `CC(C)CC(C)(O)C#CC(C)(O)CC(C)C` (stereo not drawn) here?
Its outcome is “inactive”.

With `CC[C@H](C)C(=O)O[C@H]1C[C@@H](C)C=C2C=C[C@H](C)[C@H](CC[C@@H]3C[C@@H](O)CC(=O)O3)[C@H]21` as the molecule, how does the AC50 read?
The AC50 was 2.96 µM (active).

With `CCOC(=O)c1ccc(C2CCC(NC[C@H](O)COc3ccc(O)c(NS(C)(=O)=O)c3)CC2)cc1` (stereo partly drawn) as the molecule, how does the AC50 read?
The AC50 was 5.6 µM (active).

For `Nc1ccc(Nc2ccccc2)cc1`, which AC50 is on record?
The AC50 was 13.9 µM (active).

With `Cc1c(-c2cccnc2)c2ccccc2n1CCCCC(=O)O` as the molecule, how does the outcome read?
The outcome was “inactive”.

Which outcome does the source give for `Cn1c(=O)cc(Oc2ccc(F)cc2F)c2cnc(NCC(C)(C)O)nc21` here?
The outcome was “inactive”.

For `Cc1ccc(N)cc1O`, which AC50 is on record?
The AC50 was 39.8 µM (active).

With `CNS(=O)(=O)c1cc(C(=O)N2CCC(CCN3C4CCC3CC(n3c(C)nc5ccccc53)C4)(c3cccc(F)c3)CC2)c(Cl)cc1F` (stereo not drawn) as the molecule, how does the AC50 read?
The AC50 was 2.65 µM (active).

Which AC50 does the source give for `O=c1[nH]c2ccc(S(=O)CCN3CCC(Cc4ccc(F)cc4)CC3)cc2o1` (stereo not drawn) here?
The AC50 was 5.68 µM (active).

For `Cc1ccc(O)cc1`, which outcome is on record?
The outcome was “inactive”.

Which outcome does the source give for `CCCCCCCCCCCCCCCO` here?
Its outcome is “inactive”.

From PubChem BioAssay (EPA / NIEHS)
